eLon inh = inhibits E. coli Lon protease; P0A9M0; 360,000 compounds, 0.42% hits; purified E. coli Lon protease, fluorescence polarization; inhibition, % at 7.94 µM; in the data active = inhibition above about 13%, passing the limit was not always enough;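 also: 0% = enzyme with probe and DMSO and 100% = no enzyme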
RTF Ca sens inh = cardiac RTF calcium desensitization; inhibition, % at 7.15 µM; IANBD-labeled cardiac RTF, Ca2+ fluorescence; 340,000 compounds, 0.12% hits;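 active = inhibition above the mean inhibition of all tested compounds plus 3 SD, cut at about 17% in these data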;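 also: assay run at fixed EC70 calcium of 1.6 mM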
LANA DNA inh = inhibitors of KSHV LANA C-terminal domain DNA binding; MBP-C-LANA/FAM-LBS DNA binding, fluorescence polarization; inhibition, % at 9 µM; 340,000 compounds, 0.078% hits; AID 504423;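 active = highest replicate inhibition at or above 60% at 9 µM, even if other replicates fall short; inactive = all replicates below 60% inhibition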;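 also: 0% = neutral control wells and 100% = 4 µM acridine orange control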
cardiac RTF act = cardiac RTF calcium sensitization | 340,000 compounds, 0.24% hits | activation, % at 7.2 µM | IANBD-labeled TnC RTF fluorescence at EC20 calcium; 0% EC20 calcium, 100% full calcium | AID 493008 | P19429+P45379;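 active = activation above the mean over all tested compounds plus 3 SD, cut at about 30% in these data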;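 also: rise in fluorescence read as greater calcium sensitivity of cardiac thin filaments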
Keap1 Nrf2 FP = inhibitors of human Keap1-Nrf2 protein-protein interaction; Q14145; 340,000 compounds, 0.15% hits; Keap1 Kelch-Nrf2 peptide fluorescence polarization, 1536-well; inhibition, % at 9.4 µM; in the data active = inhibition above about 12%; inconclusive = no clear call, values can overlap the other calls; inactive = below about 7.3%;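 also: human Keap1 Kelch domain with fluorescein labeled Nrf2 9mer peptide probe; 0% = neutral control wells and 100% = peptide positive control; higher means more block of Keap1 binding to Nrf2 peptide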
Target sequence (Q14145 whole entry, looked up, the tested form may be a part): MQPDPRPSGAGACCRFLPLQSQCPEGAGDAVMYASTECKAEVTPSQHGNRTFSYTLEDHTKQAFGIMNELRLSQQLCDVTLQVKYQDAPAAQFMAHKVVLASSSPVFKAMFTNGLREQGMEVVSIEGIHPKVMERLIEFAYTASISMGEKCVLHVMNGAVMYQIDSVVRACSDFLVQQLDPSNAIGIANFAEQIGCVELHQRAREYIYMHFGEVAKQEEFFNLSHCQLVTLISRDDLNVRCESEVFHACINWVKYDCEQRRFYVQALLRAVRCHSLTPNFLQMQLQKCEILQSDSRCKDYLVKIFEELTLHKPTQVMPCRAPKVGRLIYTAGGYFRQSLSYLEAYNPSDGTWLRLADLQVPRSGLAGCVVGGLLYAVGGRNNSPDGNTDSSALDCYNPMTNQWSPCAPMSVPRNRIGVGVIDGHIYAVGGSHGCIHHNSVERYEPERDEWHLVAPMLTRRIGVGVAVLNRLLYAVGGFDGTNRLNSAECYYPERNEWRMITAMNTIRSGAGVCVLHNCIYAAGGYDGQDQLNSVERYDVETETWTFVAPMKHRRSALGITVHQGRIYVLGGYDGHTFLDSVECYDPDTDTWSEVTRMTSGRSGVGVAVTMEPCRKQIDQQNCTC
eLon confirm = E. coli Lon inhibition confirmation; shares compounds with eLon inh; inhibition, % at 7.94 µM; purified E. coli Lon, fluorescence polarization; AID 602230; 1,400 compounds, 31% hits; in the data active = inhibition above about 16%;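 also: 0% = enzyme with probe and DMSO and 100% = no enzyme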
* hit, by the source's call; i = inactive; ? = inconclusive; / = not tested or not shown; + = active, no number. Most compounds without a hit are left out; they make up all but 0.82% or so of the library.

SMILES | eLon inh | RTF Ca sens inh | LANA DNA inh | cardiac RTF act | Keap1 Nrf2 FP | eLon confirm
CCCCn1c(=O)[nH]c2nc3cc(NC(C)=O)ccc3nc2c1=O | 34.5* | -8.6 | 3.5 | 5.8 | -4.9 | 33.2*
CCCNC(=O)c1ccc2c(=O)c(O)c(-c3ccc(OC)cc3)[nH]c2c1 | 172.3* | -0.7 | 2.6 | 0.4 | -0.8 | 112.0*
CN1CCN(CCNC(=O)c2ccc(CS(=O)c3ccc(Br)cc3)o2)CC1 (stereo not given) | 0.1 | / | / | / | / | /
COc1cc(NC(=O)c2ccccc2F)ccc1NC(=O)c1cc2ccccc2o1 | 16.2* | 1.7 | 0.0 | -0.7 | 1.4 | 3.4
c1ccc2c(c1)CCN(C1=Nc3cccc4cccc1c34)C2 | 35.4* | -5.0 | 2.0 | -0.1 | 0.7 | 105.9*
CCN(CC)S(=O)(=O)c1cc(NC(=O)[C@@H](NC(N)=O)C(C)C)ccc1C | 17.1* | -6.1 | 1.2 | 10.7 | -4.0 | -3.1
O=C(CC1c2cc(F)ccc2C=C(c2ccsc2)N1c1ccc(C#CCCO)cc1)c1ccco1 (stereo not given) | -9.5 | / | / | / | / | /
CC(C)S(=O)(=O)c1csc(NC(=O)Nc2cccc([N+](=O)[O-])c2)c1Cl | 22.1* | 1.5 | 1.0 | -1.4 | -1.4 | -6.2
Nc1ccc2ccc(O)cc2c1 | -5.1 | 3.6 | 2.8 | -5.1 | 2.5 | /
Cn1nc(N)c2c(-c3ccc(Cl)cc3)c(C#N)c(N)nc21 | 0.4 | -0.9 | -1.0 | 10.9 | 1.3 | /
COCCn1c(SCC(=O)c2cc(C)n(C)c2C)nc2ccccc2c1=O | 14.6* | -3.2 | 1.3 | 0.8 | -2.1 | 3.7
CCn1c(CSc2nccn2C)nc2cc(C(=O)O)ccc21 | 31.7* | -7.4 | 7.3 | 10.1 | -1.8 | -6.7
Cc1cc(C)nc(NS(=O)(=O)c2ccc(NS(=O)(=O)c3ccc(F)c(F)c3)cc2)n1 | -6.3 | / | / | / | / | /
O=C(c1ccccc1Cl)N(Cc1ccc(Cl)c(Cl)c1)N1C(=O)CCCC1=O | 17.8* | -3.2 | 0.9 | 6.9 | -0.9 | 5.1
COC(=O)c1ccc2nc(NC(=O)COC(=O)CSc3nc(C)cc(C)n3)sc2c1 | -3.3 | 10.2 | 0.7 | 4.6 | 0.7 | /
Nc1cc(=O)[nH]c(SCC(=O)NCCC2=CCCCC2)n1 | 1.6 | -3.4 | -0.7 | -1.5 | -0.6 | /
Cc1cc(C=O)c(O)cc1O | 37.2* | -10.8 | 1.4 | 10.5 | 0.2 | -5.1
O=[N+]([O-])c1ccc(Nc2nc(N3CCOCC3)nc(N3CCOCC3)n2)cc1 | 17.2* | -4.3 | -1.0 | -0.8 | -0.7 | -1.8
CC1(C)Cc2c(c(-c3ccco3)[nH]c(=O)c2C#N)CS1 | 33.5* | -9.5 | 6.9 | 2.5 | 0.4 | 28.6*
CCN=c1scc(C)n1/N=C/c1ccc(O)c(O)c1O | 24.8* | -0.9 | 1.0 | -2.9 | -7.0 | 22.0*
CC1CC(C)(C)OC(c2ccc(C(C)C)cc2)O1 (stereo not given) | -11.3 | -9.7 | -0.6 | 1.8 | 3.2 | /
COc1ccc(NC(=O)NNc2cc(N3CCOCC3)nc(N3CCOCC3)n2)cc1 | 33.7* | 4.0 | -0.7 | 2.6 | -4.8 | 15.3
Cc1ccc(NC(=O)CSCc2cc(=O)n3ccsc3n2)cc1 | -7.3 | -5.7 | -0.8 | -2.8 | 0.3 | /
Cc1noc(-c2ccccc2)c1NC(=O)Nc1ccc2nc([C@H]3C[C@H](O)[C@@H](CO)O3)[nH]c2c1 | 16.6* | / | / | / | / | 1.7
CC(C)n1cc(C(=O)c2ccccc2O)cc(C#N)c1=O | 0.9 | 10.5 | -1.2 | 2.6 | 0.7 | /
SMILES | eLon inh | RTF Ca sens inh | LANA DNA inh | cardiac RTF act | Keap1 Nrf2 FP | eLon confirm
Nc1nnc2cc(Br)ccc2n1 | 65.9* | / | / | / | / | 32.9*
CCc1ccccc1Nc1nc(N)nc(CSc2nnc3ccccn23)n1 | 61.6* | 1.7 | -1.5 | 6.7 | -1.1 | -2.9
COc1ccccc1OCC(O)CO (stereo not given) | 5.4 | 1.3 | -0.3 | 7.8 | -8.5 | /
CCn1c(SCC(=O)Nc2ccc(N3CCOCC3)cc2)nnc1-c1ccco1 | 27.1* | 4.8 | 0.1 | -4.4 | -2.0 | 2.0
O=C(CSCc1cc(=O)n2ccsc2n1)Nc1ccc(F)cc1 | 65.8* | -3.3 | 4.4 | 2.9 | -1.8 | 3.3
COc1ccc(Cl)c(-c2cc(C(=O)Nc3ccccc3)[nH]n2)c1 | -9.0 | / | / | / | / | /
Nc1nnc2cc(F)ccc2n1 | -11.8 | / | / | / | / | /
Cn1c(N2CCN(C(c3ccccc3)c3ccccc3)CC2)nc2c1c(=O)[nH]c(=O)n2C | 24.1* | 0.4 | 1.6 | 0.8 | 1.8 | 16.3*
N#Cc1c(NCc2ccccc2)ccnc1NCc1cccnc1 | 17.4* | 6.5 | -1.5 | 11.0 | -10.2 | -54.0
COc1cccc(CN(C)C(=O)c2cc(-c3ccc(OC)c(OC)c3)nc3ccccc23)c1 | 20.2* | -0.5 | 0.1 | -3.6 | 3.1 | -1.9
Cc1[nH]c2ccc3c(ncn3CCC#N)c2c1C | 29.3* | -6.1 | -0.3 | -0.2 | -2.0 | -11.5
O=C1OC(Nc2ncccn2)c2ccccc21 (stereo not given) | -0.7 | 0.2 | -0.1 | -1.6 | -1.9 | /
COc1ccc(N2CCN(CC(=O)N3c4ccccc4CC3C)CC2)cc1 (stereo not given) | 18.1* | -10.5 | -0.7 | -0.9 | -3.0 | -3.7
CC(C)(C)c1cc(NC(=O)C2(C)CCN2C(=O)c2ccccc2CCc2ccccc2)no1 (stereo not given) | -10.0 | / | / | / | / | /
COCC1CCCCN1C(=O)c1ccc(OC2CCN(CCc3ccccc3)CC2)cc1 (stereo not given) | -1.8 | -7.6 | 0.0 | -3.2 | -5.3 | /
Nc1nnnn1/N=C/c1cc(Cl)cc(Cl)c1O | 48.8* | -44.8 | 8.3 | 32.1* | 7.0 | 73.4*
O=C(Nc1ccc(N2CCOCC2)c(Cl)c1)c1ccc(F)cc1 | 4.8 | -7.1 | 1.3 | 2.7 | -1.6 | /
COc1cc(C(=O)Nc2ccc(C#N)cc2)c([N+](=O)[O-])cc1OC | 0.1 | 3.0 | -0.4 | -2.6 | 2.6 | /
COc1cccc(/C=C/C(=O)c2ccc3c(c2)OCCO3)c1OC | 20.1* | 0.2 | 0.3 | -4.3 | 2.3 | 9.0
Cc1ccc(C(=O)N2CCCN(c3nc4cc5c(cc4cc3C#N)OCO5)CC2)cc1 | 73.1* | -9.3 | 5.8 | 6.7 | -0.5 | 5.2
Cc1cc2cc(CNS(=O)(=O)c3ccccc3)ccc2n1C | 31.2* | -6.9 | -2.1 | -1.5 | 1.7 | 20.2*
COc1ccc(OC)c(-c2c[n+](=O)c3c(n2[O-])CCCC3)c1 | -5.2 | 9.2 | 0.3 | -5.6 | -0.1 | /
Cc1cc(C)n2nc3nc4c(cc3c2n1)CCCC4 | 55.8* | -52.5 | 2.1 | 31.4* | -2.3 | 13.5
Nc1ccc2cc3[nH]c4cc(N)ccc4c3nc2c1 | + | i | 164.5* | + | 161.3* | 146.1*
CC(=O)OCCn1c2nc(=O)[nH]c(=O)c-2nc2cc(C)c(C)cc21 | + | i | 163.4* | + | 156.5* | +

Compound activity: PubChem, several laboratories
